Screen size: about 30,000 compounds; about 130 (0.43%) were called active. The full list was thinned out, with actives kept by preference. Unmarked numbers belong to inactive results. No stated cut-off is given here; in the data, active means activation above about 65%; inactive means the rest.
The compounds below were run against Lysosomal acid glucosylceramidase (Homo sapiens) (UniProt P04062) (assay: GBA activity enhancers in patient fibroblasts, primary screen, cell-based (AID 784;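 further: 0% = vehicle wells and 100% = positive control wells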)). Settings: L444P Gaucher fibroblasts, 4-MU-glucoside fluorescence, 3 days; at 10 µM; active compounds read high.
Chain of Lysosomal acid glucosylceramidase (Homo sapiens) (P04062 whole entry L483P): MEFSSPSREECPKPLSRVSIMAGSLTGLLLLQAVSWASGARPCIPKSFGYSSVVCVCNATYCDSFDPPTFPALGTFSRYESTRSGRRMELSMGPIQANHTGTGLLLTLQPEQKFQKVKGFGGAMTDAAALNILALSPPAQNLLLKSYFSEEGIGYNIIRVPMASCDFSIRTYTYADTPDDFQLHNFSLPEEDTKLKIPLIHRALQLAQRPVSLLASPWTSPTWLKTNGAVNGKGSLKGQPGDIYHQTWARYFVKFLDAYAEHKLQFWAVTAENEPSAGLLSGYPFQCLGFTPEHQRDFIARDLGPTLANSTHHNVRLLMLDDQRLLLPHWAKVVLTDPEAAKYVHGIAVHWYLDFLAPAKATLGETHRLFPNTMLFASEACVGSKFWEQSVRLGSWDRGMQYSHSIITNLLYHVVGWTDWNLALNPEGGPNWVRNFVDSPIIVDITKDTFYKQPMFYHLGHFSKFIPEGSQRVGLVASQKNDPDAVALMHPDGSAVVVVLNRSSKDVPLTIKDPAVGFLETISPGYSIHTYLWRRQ
Compound `CN1CCC2(CC1)NC(=O)NC2=O` has an activation of -11.5%. In the case of `CCn1c(COc2cccc(OC)c2)nnc1SCC(=O)N1CCOCC1`, the activation is reported as 2.04%. Compound `Cc1ccc(S(=O)(=O)NCC(=O)OCC(=O)N2CCc3ccccc32)cc1` has an activation of -6.72%. Compound `O=C(NC1CCN(Cc2ccccc2)CC1)c1ccccc1F` has an activation of -0.98%. With `Cc1ccsc1C(=O)OCC(=O)c1cc2ccccc2o1` the activation was 6.97%. Work on `Cc1nc(SC(C)C)[nH]c(=O)c1Cc1ccccc1` yielded an activation of 1.07%. In the case of `COc1ccc(CNC2CCCCC2)cc1`, the activation is reported as -12%. `CC(C)C[C@H](NC(=O)NCCc1ccc(Cl)cc1)C(=O)O` showed an activation of -14.7%. In the case of `CCCc1nnc(NC(=O)c2cc(OC)cc(OC)c2)s1`, the activation is reported as -49.8%. `COc1cccc(N(CC(=O)Nc2cccc(F)c2)S(C)(=O)=O)c1` was tested, and the activation was 4.09%. For `CCCc1nc(SCC(=O)Nc2ccccc2OC)c2c(=O)n(C)c(=O)n(C)c2n1`, the activation was -10.4%. With `Cc1nc2cc(-c3ccc(F)cc3)nn2c(N2CCOCC2)c1C` the activation was 4.6%. With `O=C(CN1CCN(c2nc(-c3ccccc3)cs2)CC1)NCc1ccc2c(c1)OCO2` the activation was -22.9%. `CC(=NC1CCN(Cc2ccccc2)CC1)c1c(O)[nH]c(=O)[nH]c1=O` showed an activation of -6.5%. Compound `O=C(OCc1nnc(-c2ccccc2)o1)c1ccc2c(c1)C(=O)N(CCc1ccccc1)C2=O` has an activation of -2.93%. With `CN(C(=O)c1ccno1)c1nnc(-c2cccnc2)s1` the activation was -12.7%. With `COc1ccc(C(=O)Cn2nnc(-c3ccc(N4CCOCC4)cc3)n2)cc1OC` the activation was -17.5%. Work on `Cc1ccc(C(=O)CSc2nc3ccccc3c(=O)n2N)o1` yielded an activation of -3.06%. Compound `CCC12CN3CC(CC)(CN(C1)C31C(=O)N(C)c3ccc(C)cc31)C2=O` (stereo unspecified) has an activation of -17.4%. Compound `Cc1cc(C)c(S(=O)(=O)NCCCN2CCOCC2)cc1Br` has an activation of 17.8%. `CCOC(=O)C1(c2ccccc2)NC(c2ccc(N(C)C)cc2)C2C(=O)N(C)C(=O)C21` (stereo unspecified) was tested, and the activation was -22.4%. For `CCN(CC(=O)NC(C)C)C(=O)CCNC(=O)c1ccc(Cl)cc1`, the activation was 21%. `Cn1cccc1C(=O)NC(=O)COC(=O)Cc1coc2ccc3ccccc3c12` showed an activation of -54.5%. For `CCOC(=O)C1(Cc2ccc(O)cc2)NC(c2ccccc2F)C2C(=O)N(C)C(=O)C21` (stereo unspecified), the activation was 102% (active). `O=C(Nc1ccc2c(c1)nc1n2CCCCC1)c1cc(S(=O)(=O)N2CCOCC2)ccc1Cl` was tested, and the activation was -3.59%. In the case of `CCCSC1=C(C#N)C(c2ccccc2C)C(C(=O)OC)C(=O)N1` (stereo unspecified), the activation is reported as -16.4%. `O=C1CN(C(=O)COC(=O)C2CC(=O)N(Cc3ccco3)C2)c2ccccc2N1` (stereo unspecified) gave an activation of 4.58%. Compound `CC(=O)OCc1cc2cc(C)ccc2[nH]c1=O` has an activation of -12%. Work on `O=C(O)c1ccc(NS(=O)(=O)c2cccc3nsnc23)cc1` yielded an activation of 1.35%. `O=c1nc(N2CCOCC2)nc2n1CCO2` showed an activation of 0.48%. Compound `Cc1cccc2nc(CNc3ccc(F)cc3)cn12` has an activation of -22.2%. `COc1ccccc1N1CC(O)=C(c2nc3ccccc3s2)C1=N` was tested, and the activation was 8.76%. Work on `COc1cc2c(cc1OC)C(c1ccncc1)CC(=O)N2` (stereo unspecified) yielded an activation of -30.8%. In the case of `CC1CCCC(NC(=O)CSc2nccn2C)C1C` (stereo unspecified), the activation is reported as -8.08%. `CCn1c(COc2ccc(OC)cc2)nnc1SCC(=O)Nc1cc(OC)ccc1OC` showed an activation of -5.85%. For `CCN(CC)S(=O)(=O)c1cccc(C(=O)Nc2ccccc2)c1`, the activation was -3.99%. `CCOC(=O)c1c(C)[nH]c(C(=O)COc2ccc3c(c2)OCO3)c1C` was tested, and the activation was 6.28%. Compound `O=C(CN1C2CCC1CC(NC(=O)C1CC1)C2)NCc1ccccc1` (stereo unspecified) has an activation of -20%. Compound `COc1ccc(CCNC(=O)c2ccco2)cc1` has an activation of -11.6%. Compound `CCOC(=O)c1sc(/N=C/Nc2nc(C)c(C(=O)OCC)s2)nc1C` has an activation of -5.05%. For `Cc1cc(C)nc(SCc2nnc(SCC(=O)OC3CCCCC3)o2)n1`, the activation was -16%. `CCC(C)Sc1nc2c(c(=O)[nH]c(=O)n2C)n1CC(O)COc1cccc2ccccc12` (stereo unspecified) gave an activation of -21%. Work on `CCc1c(C)nc2ncnn2c1N1CCC(C(=O)NCc2ccc3c(c2)OCO3)CC1` yielded an activation of 9.86%. `COc1ccc(CCn2nnnc2C(c2ccccc2)N2CCN(C)CC2)cc1OC` (stereo unspecified) was tested, and the activation was -1.68%. In the case of `COc1ccc(CC(=O)Nc2ccc3c(c2)CCC3)cc1S(=O)(=O)N1CCOCC1`, the activation is reported as 32.8%. With `Cc1ccc(NC(=O)CN2CCC3(O)CCCCC3C2c2ccc3c(c2)OCO3)c(C)c1` (stereo unspecified) the activation was -20.4%. Compound `CC(=O)c1ccc(-n2nnnc2SCC(=O)N2CCN(C(=O)c3ccco3)CC2)cc1` has an activation of -18.5%. `c1ccc(-c2oc3ncnc(N4CCOCC4)c3c2-c2ccccc2)cc1` gave an activation of -12.4%. `CCc1c(C)nc(N)n2c(SCC(=O)N3CCN(c4ccccc4)CC3)nnc12` showed an activation of -9.46%. With `O=C(CN(CC1CCCO1)C(=O)CNS(=O)(=O)c1ccccc1)NCc1ccccc1` (stereo unspecified) the activation was -28.7%. `CCC(C)n1[nH]c(=O)cc1N` (stereo unspecified) showed an activation of 4.55%. `COc1ccc2nc(N3CCCC(O)C3)c(C#N)cc2c1` (stereo unspecified) showed an activation of -3.51%. `COc1cccc(N(CC(=O)Nc2cccc(N(C)S(C)(=O)=O)c2)S(C)(=O)=O)c1` showed an activation of -7.1%. `COC(=O)C(CC(=O)Nc1cc(C)ccc1C)Nc1ccccc1OC` (stereo unspecified) was tested, and the activation was 3.63%. In the case of `CCOC(=O)c1cc(-c2nnc(-c3cc(OC)c(OC)c(OC)c3)o2)c(C)nc1C`, the activation is reported as -21.7%. With `CCOc1ccc(N2C(=O)CC(N(O)c3ccccc3)C2=O)cc1` (stereo unspecified) the activation was 20.8%. `COC(=O)c1sc(NC(=O)c2csc3c2CCCC3)nc1C` was tested, and the activation was 67.1% (active). Compound `CC(=O)Cc1nsc(NC(=O)c2csc3c2CCCC3)n1` has an activation of -9.06%. `CCN1C(=O)CS/C1=N\c1nccs1` gave an activation of -12.6%. With `O=C(NCc1ccccn1)c1cc2ccccc2oc1=O` the activation was -7.53%. Work on `COc1cc(NS(=O)(=O)c2ccccc2)ccc1-n1nc(C)cc1C` yielded an activation of 4.78%. With `Cc1ccc(S(=O)(=O)N(C)CC(=O)N2CCc3ccccc32)cc1` the activation was 0.44%. For `Cc1cc(C)cc(OCc2nnc(SCC(=O)Nc3ccccc3)o2)c1`, the activation was -21.4%. `CCn1nnc(NC(=O)c2c(OC)cccc2OC)n1` showed an activation of 4.73%. With `O=C(CNCCO)NC12CC3CC(CC(C3)C1)C2` the activation was 10%. Compound `COc1c(C)cccc1C(=O)Nc1cc(Cl)ccc1N1CCOCC1` has an activation of -42.8%. Work on `COc1ccccc1N1CCN(C(=O)CSc2nnc(-c3ccoc3C)o2)CC1` yielded an activation of 7.59%. Compound `COc1ccccc1N1CCN(C(=O)Cn2nnc(-c3cccs3)n2)CC1` has an activation of -45%. Work on `O=C(Nc1ccc(S(=O)(=O)N2CCCC2)cc1Cl)C1=COCCO1` yielded an activation of 22.5%. `COc1ccc(S(=O)(=O)N(CCCN2CCCC2=O)Cc2cc3c(C)ccc(C)c3[nH]c2=O)cc1` was tested, and the activation was -24.5%. `CCOC(=O)c1ccccc1NC(=O)CC1Nc2ccccc2NC1=O` (stereo unspecified) gave an activation of -13.8%. `Cc1ccc(-c2nc(COC(=O)c3c(C)noc3C)cs2)cc1` was tested, and the activation was 4.07%. With `CCc1cc(=O)oc2cc(C)cc(OC(C)C(=O)O)c12` (stereo unspecified) the activation was 12.8%. `CC1=CC(C)(C)N(C(=O)CSc2nccn2C)c2cc(C)ccc21` was tested, and the activation was -9.35%. `O=C(Nc1ccc2c(c1)OCCO2)C1CCCN(c2ncccn2)C1` (stereo unspecified) gave an activation of -35.2%. With `O=C(COC(=O)c1ccc(Oc2ccccc2)cc1)Nc1nnc(-c2ccccc2)o1` the activation was -9.15%. `CCn1c(SCC(=O)NCC2CCCO2)nc2cc(S(=O)(=O)N3CCCCC3)ccc21` (stereo unspecified) was tested, and the activation was -14.9%. `COC(=O)N1CN(C(=O)OC)CN(C(=O)OC)C1` gave an activation of -8.85%. For `COC(=O)c1sccc1NC(=O)c1csc2c1CCCC2`, the activation was -10.4%. `Cc1ccc(C(=O)NC2CC(C)(C)NC(C)(C)C2)c(C)c1` gave an activation of -52.5%. In the case of `COc1ccccc1Nc1ncnc2c1oc1ccccc12`, the activation is reported as -53.1%. With `CCOC(=O)c1c(NC(=O)CCC(=O)NCc2ccco2)sc2c1CCCC2` the activation was -3.62%. `CCCn1c(SCC(=O)N2CCc3ccccc32)nnc1-c1ccncc1` was tested, and the activation was -11%. `Cc1cc(C)c2c(c1)cc(C)c1nnc(SCC(=O)Nc3cc(C)on3)n12` was tested, and the activation was -30.3%. `Cn1c(SCC(=O)c2cccs2)nnc1-c1ccco1` was tested, and the activation was -23%. `Cc1cccc(NC(=O)COc2ccc(Br)cc2C)n1` gave an activation of 7.05%. `COc1ccc(CCN=C2SCC(=O)N2C)cc1OC` was tested, and the activation was -11.5%. `CCC1SC2=NCCN2C1(O)c1ccc(Cl)cc1` (stereo unspecified) was tested, and the activation was -18.2%. For `Cc1ccc(NC(=O)CS(=O)CC(=O)N(c2ccccc2)C(C)C(=O)NC2CCCC2)cc1` (stereo unspecified), the activation was 0.43%. `O=C(COC(=O)c1ccc2c(c1)OCCO2)NCc1ccccc1` was tested, and the activation was 1.84%. In the case of `CS(=O)(=O)N(CC(=O)N1CCN(Cc2ccc3c(c2)OCO3)CC1)c1ccc2c(c1)OCO2`, the activation is reported as -6.7%. `CCOC(=O)C(C)Oc1cccc2c(=O)n(CC(=O)N3CCc4ccccc43)ccc12` (stereo unspecified) gave an activation of 3.53%. With `CC(=O)N1CCC(C(=O)Nc2nc(-c3ccccc3)ns2)CC1` the activation was -7.15%. With `COC(=O)c1cn(-c2ccccc2)nc1-c1cccnc1` the activation was 64.9%. For `CN1CCN(S(=O)(=O)c2ccc(NC(=O)c3ccco3)cc2)CC1`, the activation was -8.04%. `CCOc1ncccc1C(=O)OCc1cn2cc(Cl)ccc2n1` gave an activation of 2.09%. `CCC(C)(C)NC(=O)C(c1cccn1C)N(Cc1ccc(C)cc1)C(=O)Cn1nnc2ccccc21` (stereo unspecified) showed an activation of -4.98%. `O=C(Nc1ccccc1)c1cccnc1Nc1ccccc1` gave an activation of -10.1%. For `CCN(CC)S(=O)(=O)c1ccc(NC(=O)CN(c2cccc(F)c2)S(C)(=O)=O)cc1`, the activation was 83.1% (active). Compound `Cc1cccc(OCc2nnc(SCn3nnc4ccccc4c3=O)o2)c1` has an activation of 4.49%. `Cn1c(=O)c2c(nc(CN3CCOCC3)n2Cc2ccccc2)n(C)c1=O` was tested, and the activation was -2.48%. `CCC(c1nnnn1Cc1ccccc1)N(Cc1cc2cc(OC)ccc2[nH]c1=O)CC1CCCO1` (stereo unspecified) was tested, and the activation was -25.6%. `C=C(C)c1cccc(C(C)(C)NC(=O)N2CCN(c3ncccn3)CC2)c1` gave an activation of 0.53%. Work on `COc1ccc(C(=O)CSc2nccc(=O)[nH]2)cc1` yielded an activation of -9.63%. For `CNC(=O)C1CC(=O)N(Cc2ccc3c(c2)OCO3)C(=Nc2ccc(F)cc2)S1` (stereo unspecified), the activation was -16.6%. For `CC(=O)N1CCN(C(=O)c2cccc(S(=O)(=O)Nc3ccc(C)cc3)c2)CC1`, the activation was 5.73%.
